A short description of assay [1]: Nuclear factor erythroid 2-related factor 2/antioxidant responsive element (Nrf2/ARE) small molecule agonists: qHTS cell viability counter screen in human keratinocytes (AID 1919968; active = well fitted curve in the direction sought with a large enough effect in the repeat runs; an effect the other way counts as inactive or inconclusive; also: nearly all actives have a fitted effect of over 55% in size). The essentials:
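Parallel cytotoxicity read: KeratinoSens HaCaT cells, compound treatment 23 h, viability by CellTiter-Fluor fluorescence 1 h post-reagent.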

Assay [2] in a line: Nuclear factor erythroid 2-related factor 2/antioxidant responsive element (Nrf2/ARE) small molecule agonists: luciferase reporter gene qHTS assay in human keratinocytes (AID 1919969). Also: nearly all actives have a fitted effect of over 35% in size. Also: potency is read from the fitted curve at half-maximal effect. In general terms: Reporter assays use an easily measured gene product as a stand-in for the process of interest.
Assay [3] addresses Gonadotropin-releasing hormone receptor (Homo sapiens) (UniProt P30968). In words: Human gonadotropin-releasing hormone receptor (GnRHR) small molecule agonists, calcium flux assay in GnRHR-HEK293 cells (AID 1920063). Also: nearly all actives have a fitted effect of over 35% in size. The essentials:
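Calcium flux, agonist mode, human GnRHR stably integrated in HEK293; dye 1 h at 37 C before compound; Ex/Em=480/540 kinetic read, 3 min; 15 concentrations, triplicate.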
A general note: A change in cytosolic calcium serves as a functional read-out for many receptors and channels.

Assay [4] has as its target KiSS-1 receptor (Homo sapiens) (UniProt Q969F8). Put plainly: Human kisspeptin (KISS1R) small molecule agonists, calcium flux assay in KISS1R-HEK293 cells (AID 1920064; active = well fitted curve in the direction sought with a large enough effect in the repeat runs; an effect the other way counts as inactive or inconclusive). The essentials: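 Triplicate 15-concentration series were applied to dye-loaded human KISS1R HEK293 cells, and agonist-evoked calcium fluorescence was captured for 3 min.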
Assay [5] is described as follows: G protein-coupled receptor (GPCR) small molecule agonists, calcium flux assay: HEK293 wild type cell line counter screen (AID 1920065). The essentials:
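Non-specific calcium responders were flagged by adding DMSO-dissolved compounds to dye-loaded cells and reading 480/540 nm fluorescence each second for 3 min; ATP served as positive control.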

A short description of assay [6]: p53 small molecule agonists, cell-based qHTS assay with human liver microsomes (AID 1963577).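 Also: p53 response element beta-lactamase reporter cells with liver microsomes plus NADPH.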 The essentials:
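Metabolically competent format: test substances, human liver microsomes and NADPH (both 0.5 mg/mL final) incubated with p53RE-bla cells 16 h at 37 C. Beta-lactamase reporter signal then quantified by fluorescence.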

Assay [7] can be described thus: p53 small molecule agonists, cell-based qHTS assay with rat liver microsomes (AID 1963578). The essentials:
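Each plate received p53RE-bla cells, then compound, then rat liver microsomes and NADPH (both 0.5 mg/mL final). Plates were held 16 h at 37 C, and beta-lactamase activity was detected with LiveBLAzer over 2 h.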
On the technique in general: In qHTS, concentration-response curves come from the screen itself.

Assay [8] in a line: p53 small molecule agonists, cell-based qHTS assay with human liver microsomes: qHTS cell viability counter screen (AID 1963579). Also: nearly all actives have a fitted effect of over 45% in size. Also: potency is read from the fitted curve at half-maximal effect. In short, it runs like this:
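Tox21 library compounds, delivered from DMSO stocks, were tested on p53RE-bla cells together with 0.5 mg/mL human liver microsomes and 0.5 mg/mL NADPH (final) over 16 h at 37 C; CellTiter-Glo luminescence served as the cytotoxicity measure.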

Assay [9] can be described thus: p53 small molecule agonists, cell-based qHTS assay with rat liver microsomes: qHTS cell viability counter screen (AID 1963580). Also: nearly all actives have a fitted effect of over 45% in size. The essentials:
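After the beta-lactamase ratio was read, CellTiter-Glo was added to the same wells and luminescence measured at 30 min; cells had been treated 16 h at 37 C with compounds, rat liver microsomes and NADPH (0.5 mg/mL final each).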

Assay [10] can be described thus: p53 small molecule agonists, cell-based qHTS assay: qHTS cell viability counter screen (AID 1963581). Also: nearly all actives have a fitted effect of over 45% in size. The essentials:
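Multiplexed with the reporter read, a CellTiter-Glo step (30 min, room temperature) gauges ATP-based viability of HCT-116 p53RE-bla cells after 16 h compound incubation at 37 C.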

Assay [11] can be described thus: p53 small molecule agonists, cell-based qHTS assay (AID 1963582; active = well fitted activation curve with a large enough effect in the signal ratio in the repeat runs, not every such curve was filed as active; the % refers to the signal ratio). The essentials: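 Beta-lactamase reporter cells (p53RE-bla) treated with compounds for 16 h at 37 C; FRET substrate, 2 h, room temperature; fluorescence intensity.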
Assay [12] has as its target 5-hydroxytryptamine receptor 2A (Homo sapiens) (UniProt P28223). Put plainly: 5-hydroxytryptamine receptor 2A (HTR2A) small molecule antagonists, cell-based qHTS assay (AID 1963586). Also: nearly all actives have a fitted effect of over 45% in size. In short, it runs like this:
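CHO cells stably expressing human HTR2A were plated for 18 h at 37 C, then loaded with calcium dye for 1 h. Compounds were preincubated 5 min at room temperature before DOI (4 nM solution) was added. Kinetic fluorescence was read for 3 min.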

The target is the same in assay [13]. Put plainly: 5-hydroxytryptamine receptor 2A (HTR2A) small molecule agonists, cell-based qHTS assay (AID 1963587). Also: nearly all actives have a fitted effect of over 30% in size. In short, it runs like this:
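CHO cells stably expressing human HTR2A, plated 18 h, loaded with calcium dye 1 h at 37 C. Agonist mode: compounds added and intracellular calcium fluorescence recorded kinetically for 2 min at 1 sec intervals.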

For assay [14], the target named is Muscarinic acetylcholine receptor M1 (Homo sapiens) (UniProt P11229). In words: Cholinergic receptor muscarinic 1 (CHRM1) small molecule antagonists, cell-based qHTS assay (AID 1963588). Also: nearly all actives have a fitted effect of over 40% in size. The essentials:
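Compounds were tested at 15 concentrations in three independent runs. Dye-loaded CHRM1-CHO cells were exposed 5 min at room temperature before stimulation by acetylcholine added at 50nM. Intracellular calcium was read kinetically on FDSS for 3 min.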

Assay [15] shares this target. Put plainly: Cholinergic receptor muscarinic 1 (CHRM1) small molecule agonists, cell-based qHTS assay (AID 1963589). Also: nearly all actives have a fitted effect of over 35% in size. The essentials:
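qHTS, 15-point titration, 3 independent runs: compounds pin-transferred onto dye-loaded CHRM1-CHO cells (human M1), calcium fluorescence followed every second to detect agonism.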

Assay [16] is described as follows: cAMP Responsive Elements (CRE) small molecule agonists, cell-based qHTS assay (AID 1963590). The essentials: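 Quantitative HTS for CRE agonists: HEK 293T CRE-bla cells, overnight plating, 3 h compound incubation at 37 C/5% CO2, then 2 h room-temperature LiveBLAzer B/G FRET substrate loading.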
The nature of assay [17]: cAMP Responsive Elements (CRE) small molecule antagonists, cell-based qHTS assay (AID 1963591; active = well fitted inhibition curve with a large enough effect in the signal ratio in the repeat runs, not every such curve was filed as active; the % refers to the signal ratio). The essentials: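 Fluorescence intensity from cleaved LiveBLAzer B/G substrate (2 h, room temperature) quantified CRE-bla activity in HEK 293T cells exposed 3 h to compound with 0.25 uM final NKH477.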
Assay [18] has as its target Beta-2 adrenergic receptor (Homo sapiens) (UniProt P07550). In words: Adrenergic beta2 receptor (ADRB2) small molecule antagonists, cell-based qHTS assay (AID 1963592). Also: nearly all actives have a fitted effect of over 50% in size. Also: potency is read from the fitted curve at half-maximal effect. In short, it runs like this: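 Assay format: CHO-ADRB2 cells, 18-20hr seeding at 37C/5% CO2, then compound plus 1nM isoproterenol agonist mix for 0.5hr RT. Homogeneous time-resolved fluorescence cAMP detection after 1hr, expressed as 665/615 nm ratio.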

Assay [19] concerns the target D(2) dopamine receptor (Homo sapiens) (UniProt P14416). Put plainly: Dopamine D2 receptor (DRD2) small molecule agonists, cell-based qHTS assay (AID 1963594). Also: nearly all actives have a fitted effect of over 35% in size. In short, it runs like this: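 HEK293 cells stably expressing human DRD2, pre-treated with PDE inhibitor Ro20-1724 (0.1 mM final) and compound 10 min at room temperature, then stimulated with NKH477 (200nM […]) for 30 min. cAMP read by HTRF (665/620 nm).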

Assay [20] shares this target. Put plainly: Dopamine D2 receptor (DRD2) small molecule antagonists, cell-based qHTS assay (AID 1963595; active = well fitted inhibition curve with a large enough effect in the signal ratio in the repeat runs, with a control signal flat; the % refers to the signal ratio). In short, it runs like this: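 Human DRD2 antagonist qHTS measuring cAMP by HTRF. The cells are exposed to compound for 10 min, then to NKH477 (200 nM) and quinpirole (12 nM) for 30 min at RT, with Ro20-1724 (0.1 mM) present throughout.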

“And” between values parts separate entries of the source, which are not always exact repeats. Identical values can stand only once. Records with an inconclusive call do not appear. Where a structure was tested more than once in an assay, its records may differ in their call. The source made the active and inactive calls. Unless noted, calls follow the shape of the full dose curve.

Chain of Gonadotropin-releasing hormone receptor (Homo sapiens) (P30968 whole entry, looked up): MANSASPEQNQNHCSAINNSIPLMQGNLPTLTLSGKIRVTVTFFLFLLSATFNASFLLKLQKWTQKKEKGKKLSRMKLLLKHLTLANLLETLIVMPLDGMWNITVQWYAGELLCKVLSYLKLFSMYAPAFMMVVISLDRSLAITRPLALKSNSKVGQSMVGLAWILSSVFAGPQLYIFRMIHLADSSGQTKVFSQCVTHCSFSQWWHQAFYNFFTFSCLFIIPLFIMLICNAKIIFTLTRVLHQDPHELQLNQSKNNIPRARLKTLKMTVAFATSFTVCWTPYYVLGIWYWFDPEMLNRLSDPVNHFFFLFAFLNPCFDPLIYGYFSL
Chain of 5-hydroxytryptamine receptor 2A (Homo sapiens) (P28223 whole entry, looked up): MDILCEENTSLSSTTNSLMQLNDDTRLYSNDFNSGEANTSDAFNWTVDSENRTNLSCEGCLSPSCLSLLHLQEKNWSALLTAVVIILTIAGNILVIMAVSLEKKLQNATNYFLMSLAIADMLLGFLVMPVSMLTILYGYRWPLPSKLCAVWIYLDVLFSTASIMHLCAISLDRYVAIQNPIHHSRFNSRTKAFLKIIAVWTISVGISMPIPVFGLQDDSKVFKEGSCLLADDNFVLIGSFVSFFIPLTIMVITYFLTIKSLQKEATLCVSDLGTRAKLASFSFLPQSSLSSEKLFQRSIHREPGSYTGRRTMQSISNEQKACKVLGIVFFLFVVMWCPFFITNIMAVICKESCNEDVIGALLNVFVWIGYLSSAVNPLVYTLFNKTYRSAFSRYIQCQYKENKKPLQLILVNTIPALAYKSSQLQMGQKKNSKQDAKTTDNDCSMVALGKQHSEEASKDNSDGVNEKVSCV
Chain of Beta-2 adrenergic receptor (Homo sapiens) (P07550 whole entry, looked up): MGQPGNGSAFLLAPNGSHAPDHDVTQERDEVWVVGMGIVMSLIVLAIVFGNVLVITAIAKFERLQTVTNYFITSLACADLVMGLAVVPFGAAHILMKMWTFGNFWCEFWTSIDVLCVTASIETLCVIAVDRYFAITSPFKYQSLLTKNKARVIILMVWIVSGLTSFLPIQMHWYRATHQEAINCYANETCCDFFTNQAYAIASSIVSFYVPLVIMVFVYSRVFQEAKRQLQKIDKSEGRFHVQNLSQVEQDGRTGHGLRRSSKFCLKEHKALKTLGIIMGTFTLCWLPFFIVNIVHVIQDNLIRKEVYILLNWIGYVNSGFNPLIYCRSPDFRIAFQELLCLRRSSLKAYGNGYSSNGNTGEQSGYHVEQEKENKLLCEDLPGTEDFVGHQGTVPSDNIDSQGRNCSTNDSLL
Chain of Muscarinic acetylcholine receptor M1 (Homo sapiens) (P11229 whole entry, looked up): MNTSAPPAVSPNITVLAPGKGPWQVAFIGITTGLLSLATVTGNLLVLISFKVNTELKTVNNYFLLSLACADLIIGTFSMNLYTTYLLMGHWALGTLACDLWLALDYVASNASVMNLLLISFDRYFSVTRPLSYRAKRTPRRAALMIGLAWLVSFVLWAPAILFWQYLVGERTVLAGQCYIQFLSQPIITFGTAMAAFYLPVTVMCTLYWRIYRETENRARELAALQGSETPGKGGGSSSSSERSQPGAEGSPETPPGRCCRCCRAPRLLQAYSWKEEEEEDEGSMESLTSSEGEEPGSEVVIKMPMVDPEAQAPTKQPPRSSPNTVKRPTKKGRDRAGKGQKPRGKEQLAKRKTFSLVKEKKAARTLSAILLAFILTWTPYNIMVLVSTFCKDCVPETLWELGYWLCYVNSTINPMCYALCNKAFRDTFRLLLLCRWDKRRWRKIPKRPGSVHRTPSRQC
Chain of D(2) dopamine receptor (Homo sapiens) (P14416 whole entry, looked up): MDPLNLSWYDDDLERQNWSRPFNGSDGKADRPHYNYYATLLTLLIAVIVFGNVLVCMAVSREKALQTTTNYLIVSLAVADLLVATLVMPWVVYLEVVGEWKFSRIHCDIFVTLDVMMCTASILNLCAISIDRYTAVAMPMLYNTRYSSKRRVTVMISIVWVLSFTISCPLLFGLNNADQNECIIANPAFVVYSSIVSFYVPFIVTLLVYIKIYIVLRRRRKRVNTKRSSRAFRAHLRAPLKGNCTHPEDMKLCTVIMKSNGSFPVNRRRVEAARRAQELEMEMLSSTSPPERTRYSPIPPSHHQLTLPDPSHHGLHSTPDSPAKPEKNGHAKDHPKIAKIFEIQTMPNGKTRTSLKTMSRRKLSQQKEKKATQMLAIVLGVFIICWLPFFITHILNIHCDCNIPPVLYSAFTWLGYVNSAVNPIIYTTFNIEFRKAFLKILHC
Chain of KiSS-1 receptor (Homo sapiens) (Q969F8 whole entry, looked up): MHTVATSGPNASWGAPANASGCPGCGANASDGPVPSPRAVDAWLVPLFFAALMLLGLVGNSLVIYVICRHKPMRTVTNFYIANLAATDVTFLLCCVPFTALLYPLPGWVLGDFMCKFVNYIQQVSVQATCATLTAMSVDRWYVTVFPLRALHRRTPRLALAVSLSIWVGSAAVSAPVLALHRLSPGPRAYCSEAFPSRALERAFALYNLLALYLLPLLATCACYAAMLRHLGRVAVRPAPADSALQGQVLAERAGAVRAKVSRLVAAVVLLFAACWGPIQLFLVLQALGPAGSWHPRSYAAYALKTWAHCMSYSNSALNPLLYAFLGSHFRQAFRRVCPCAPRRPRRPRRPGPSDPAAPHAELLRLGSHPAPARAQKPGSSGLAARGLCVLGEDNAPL

As for `CNC(=S)N(C)C`, the Potency entry in [1], in assay [2], in [3], in [4], in assay [5] and in assay [6] was “inactive” throughout. The Potency result in [7], in assay [8], in assay [9], in assay [10], in assay [11] and in [12] was “inactive” throughout. Further, the Potency entry in [13], in assay [14], in assay [15], in assay [16], in assay [17] and in assay [18] was “inactive” each time. Further, the Potency result in assay [19] and in assay [20] was “inactive” each time.

As for `Nc1cccc(C(F)(F)F)c1`, the Potency entry in assay [1], in [2], in assay [3], in [4], in assay [5] and in assay [6] was “inactive” each time. The Potency result in [7], in [8], in assay [9], in assay [10], in assay [11] and in assay [12] was “inactive” throughout. In addition, the Potency result in assay [13], in assay [14], in [15], in assay [16], in assay [17] and in assay [19] was “inactive” throughout. In addition, the Potency entry in assay [20] was “inactive”. Moreover, in [18], the Potency result was “inactive and 54.5 µM (active)”.

As to `C=CN1CCCC1=O`, the Potency result in [1], in assay [2], in assay [3], in [4], in [5] and in assay [6] was “inactive” in each case. Moreover, the Potency result in [7], in assay [8], in assay [9], in [10], in assay [11] and in [12] was “inactive” each time. In addition, the Potency result in assay [13], in assay [14], in assay [15], in [17], in [18] and in assay [19] was “inactive” in each case. The Potency entry in assay [20] was “inactive”.

For the molecule `[O-]/[N+](=N\O)c1ccccc1`, the Potency entry in assay [1], in [3], in [4], in assay [5], in [6] and in [7] was “inactive” each time. Also, the Potency result in assay [8], in assay [9], in assay [10], in assay [11], in assay [12] and in [13] was “inactive” in each case. Besides, the Potency entry in [14], in assay [15], in [17], in assay [18], in [19] and in [20] was “inactive” throughout. In addition, the Potency in assay [2] was 68 µM (active) and 34.4 µM (active).

As to `O=c1cc[nH]c(=O)[nH]1`, the Potency result in assay [1], in [2], in assay [3], in assay [4], in assay [5] and in assay [6] was “inactive” in each case. Further, the Potency result in assay [7], in assay [8], in [9], in assay [10], in [11] and in assay [12] was “inactive” throughout. Moreover, the Potency result in assay [13], in assay [14], in assay [15], in [16], in assay [17] and in [18] was “inactive” each time. The Potency entry in [19] and in assay [20] was “inactive” throughout.

For the molecule `Nc1nc2ccccc2[nH]1`, the Potency entry in assay [1], in [2], in assay [3], in assay [4], in [5] and in assay [6] was “inactive” in each case. The Potency entry in assay [7], in assay [8], in assay [9], in [10], in assay [11] and in [12] was “inactive” in each case. The Potency entry in assay [13], in assay [14], in assay [15], in assay [16], in assay [19] and in assay [20] was “inactive” in each case.

Consider `O=c1cc[nH]c(=S)[nH]1`, for which the Potency result in assay [1], in assay [2], in assay [3], in [4], in assay [5] and in assay [6] was “inactive” in each case. Also, the Potency entry in assay [7], in assay [9], in [10], in [11], in [12] and in assay [13] was “inactive” each time. For the same molecule, the Potency entry in assay [14], in assay [15], in assay [16], in assay [17], in [18] and in assay [20] was “inactive” throughout. Moreover, the Potency result in assay [8] was “inactive and 793 nM (active)”.
